From PubChem BioAssay (EPA / NIEHS)
Several values for one entry are separate records, joined by “and”; a condition that tells them apart may be missing. Equal values may be shown once. Some structures have more than one record in an assay (separate samples or runs), and their calls can disagree. Activity calls are given as the source filed them. How the source made its calls: active means hit-call score of the fitted dose curve at least 0.9, where 1 is the maximum; inactive means score below 0.9.

Assays:
[1] = ATG_CRE_CIS: Attagene CIS-FACTORIAL HepG2 Assay for human cAMP Responsive Element (CRE) binding protein 3 (AID 2282926); settings: HepG2 CRE cis-reporter, Attagene multiplexed mRNA; actives raise or lower the signal
Procedure, shortened: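 Human liver HepG2, transient MRTU transfection, 24 h compound exposure. Total RNA → oligo(dT) RT → PCR → 6-FAM primer extension → HpaI cut → CE. Activity called both directions vs DMSO.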

[2] = biological target: CCAAT/enhancer-binding protein beta (Homo sapiens) (UniProt P17676); assay: ATG_C_EBP_CIS: Attagene CIS-FACTORIAL HepG2 Assay for human CCAAT/Enhancer Binding Protein (C/EBP) beta (AID 2282927); settings: HepG2 Attagene cis-factorial transcription factor reporter; actives raise or lower the signal
CCAAT/enhancer-binding protein beta (Homo sapiens), sequence (P17676 whole entry, looked up): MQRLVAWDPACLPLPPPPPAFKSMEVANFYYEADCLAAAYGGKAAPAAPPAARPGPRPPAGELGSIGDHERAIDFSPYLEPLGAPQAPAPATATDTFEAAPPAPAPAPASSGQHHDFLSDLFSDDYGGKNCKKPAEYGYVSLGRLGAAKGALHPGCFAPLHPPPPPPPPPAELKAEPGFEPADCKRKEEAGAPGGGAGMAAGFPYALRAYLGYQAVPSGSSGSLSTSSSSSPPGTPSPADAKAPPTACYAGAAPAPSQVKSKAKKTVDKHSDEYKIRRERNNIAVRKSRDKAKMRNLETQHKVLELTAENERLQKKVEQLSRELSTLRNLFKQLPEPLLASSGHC
Procedure, shortened: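 HepG2, transient MRTU transfection, 24 h treatment. RT-PCR plus CE fluorescence; DMSO negative control, bidirectional fit.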

[3] = ATG_CMV_CIS: Attagene CIS-FACTORIAL HepG2 Assay for human CMV (Internal Marker) (AID 2282928); settings: HepG2 CMV promoter reporter, transcription factor profiling; actives raise or lower the signal;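 further: endpoint acts as a background internal control marker rather than a target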
Procedure, shortened: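 Endogenous transcription factor activity read in HepG2 via transfected cis-promoter reporter units. After 24 h dosing, reporter mRNA measured by RT-PCR/capillary electrophoresis; gain or loss of signal fit relative to DMSO.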

[4] = ATG_DR4_LXR_CIS: Attagene CIS-FACTORIAL HepG2 Assay for human Liver X Receptor (LXR), DR4 submotif (AID 2282929); settings: HepG2 Attagene DR4 cis-reporter, mRNA transcription; actives raise or lower the signal
Procedure, shortened: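 HepG2, transient MRTU transfection, cis-element (DR4) promoter; 24 h compound exposure; total RNA → oligo(dT) RT → PCR → 6-FAM primer extension → HpaI cut → CE. Gain/loss vs DMSO, bidirectional fit.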

[5] = biological target: Aryl hydrocarbon receptor (Homo sapiens) (UniProt P35869); assay: ATG_Ahr_CIS: Attagene CIS-FACTORIAL HepG2 Assay for human Aryl Hydrocarbon Receptor (Ahr) (AID 2282930); settings: HepG2 AhR cis-factorial reporter transcription; actives raise or lower the signal
Aryl hydrocarbon receptor (Homo sapiens), sequence (P35869 whole entry, looked up): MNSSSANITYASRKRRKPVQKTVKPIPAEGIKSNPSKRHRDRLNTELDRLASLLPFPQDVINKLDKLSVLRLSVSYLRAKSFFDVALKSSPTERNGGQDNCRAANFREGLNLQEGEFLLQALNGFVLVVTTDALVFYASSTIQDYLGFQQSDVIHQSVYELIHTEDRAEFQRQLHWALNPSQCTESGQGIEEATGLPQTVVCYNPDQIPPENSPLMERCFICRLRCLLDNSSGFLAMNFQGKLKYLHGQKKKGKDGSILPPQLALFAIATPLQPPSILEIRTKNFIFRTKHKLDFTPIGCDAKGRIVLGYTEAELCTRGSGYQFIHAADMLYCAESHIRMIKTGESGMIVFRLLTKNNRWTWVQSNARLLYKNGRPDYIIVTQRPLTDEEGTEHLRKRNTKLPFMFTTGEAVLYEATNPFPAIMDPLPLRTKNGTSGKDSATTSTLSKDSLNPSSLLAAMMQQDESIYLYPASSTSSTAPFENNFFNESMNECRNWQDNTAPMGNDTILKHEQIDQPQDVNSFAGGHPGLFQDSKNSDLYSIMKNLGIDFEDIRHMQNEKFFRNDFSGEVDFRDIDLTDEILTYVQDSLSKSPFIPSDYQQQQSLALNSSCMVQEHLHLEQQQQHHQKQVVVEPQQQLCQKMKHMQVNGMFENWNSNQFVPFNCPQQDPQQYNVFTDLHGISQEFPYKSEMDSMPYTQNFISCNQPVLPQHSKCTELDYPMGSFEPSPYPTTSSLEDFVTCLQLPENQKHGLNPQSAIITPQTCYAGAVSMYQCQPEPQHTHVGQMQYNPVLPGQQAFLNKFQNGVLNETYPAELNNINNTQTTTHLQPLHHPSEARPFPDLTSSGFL
Procedure, shortened: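 Endogenous factor activity is tracked through cis-promoter reporter units transfected into HepG2 cells. Transcript levels at 24 h are read by fluorescent RT-PCR and capillary electrophoresis, with activity in either direction scored relative to DMSO.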

[6] = ATG_AP_1_CIS: Attagene CIS-FACTORIAL HepG2 Assay for human Activator Protein 1 (AP-1) (AID 2282931); settings: HepG2 Attagene cis-factorial AP-1 reporter mRNA; actives raise or lower the signal
Procedure, shortened: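 Transient MRTU transfection of HepG2 → 24 h chemical treatment → RNA isolation, RT-PCR, 6-FAM labelling, HpaI digest → capillary electrophoresis. Fit: bidirectional, DMSO negative control.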

[7] = ATG_AP_2_CIS: Attagene CIS-FACTORIAL HepG2 Assay for human Activator Protein 2 (AP-2) (AID 2282932); settings: HepG2 AP-2 cis-reporter, Attagene transcription factor profiling; actives raise or lower the signal
Procedure, shortened: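 Multiplexed mRNA reporter assay in HepG2: cis-regulated units report endogenous factor activity after 24 h treatment. Fluorescence from capillary electrophoresis of RT-PCR products gives the signal, with DMSO as baseline.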

[8] = ATG_BRE_CIS: Attagene CIS-FACTORIAL HepG2 Assay for human Bone Morphogenetic Protein (BMP) Response Element (BRE) (AID 2282933); settings: HepG2 BMP response element reporter, Attagene transcription factor profiling; actives raise or lower the signal
Procedure, shortened: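 A HepG2 multiplex reporter system measured inducible reporter mRNA 24 h post-dosing. Detection: RT-PCR, 6-FAM primer extension, HpaI digestion, capillary electrophoresis. Activity fitted bidirectionally relative to DMSO.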

[9] = biological target: Transcription factor E2F1 (Homo sapiens) (UniProt Q01094); assay: ATG_E2F_CIS: Attagene CIS-FACTORIAL HepG2 Assay for human E2F Transcription Factor 1 (AID 2282935); settings: HepG2 Attagene cis-reporter, E2F reporter RNA transcripts; actives raise or lower the signal
Transcription factor E2F1 (Homo sapiens), sequence (Q01094 whole entry, looked up): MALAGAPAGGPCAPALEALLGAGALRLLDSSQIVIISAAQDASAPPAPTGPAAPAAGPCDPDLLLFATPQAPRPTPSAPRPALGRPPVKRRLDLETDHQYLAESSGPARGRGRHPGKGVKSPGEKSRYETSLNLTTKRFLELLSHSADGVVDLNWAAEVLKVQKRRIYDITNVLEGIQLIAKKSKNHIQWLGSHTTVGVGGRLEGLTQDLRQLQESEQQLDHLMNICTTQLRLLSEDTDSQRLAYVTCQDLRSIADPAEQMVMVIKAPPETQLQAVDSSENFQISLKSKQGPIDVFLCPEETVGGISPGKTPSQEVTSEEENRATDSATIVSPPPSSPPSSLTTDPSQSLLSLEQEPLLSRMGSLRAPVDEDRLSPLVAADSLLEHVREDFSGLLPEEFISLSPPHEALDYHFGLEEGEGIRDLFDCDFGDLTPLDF
Procedure, shortened: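 Measures reporter transcript levels via RT-PCR with capillary electrophoresis detection in HepG2 cells harboring cis-regulated reporter units; 24 h post-dose; bidirectional curve fitting with DMSO as baseline.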

[10] = ATG_E_Box_CIS: Attagene CIS-FACTORIAL HepG2 Assay for human Enhancer Box (E-box) (AID 2282936); settings: HepG2 E-box cis-reporter transcription, actives raise or lower the signal
Procedure, shortened: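 First, HepG2 cells receive multiple cis-regulated reporter constructs by transient transfection. Next, chemicals are applied for 24 h. Finally, reporter mRNA is quantified via RT-PCR and capillary electrophoresis, with DMSO as baseline.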

[11] = ATG_M_61_CIS: Attagene CIS-FACTORIAL HepG2 Assay for M61 Transcription Factor (Internal Marker) (AID 2282937); settings: HepG2 Attagene CIS-FACTORIAL M61 internal marker reporter; actives raise or lower the signal
Procedure, shortened: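 Human liver HepG2, transient MRTU transfection (cis promoter elements), 24 h compound. Total RNA → oligo(dT) RT → PCR → FAM label → HpaI → CE. Internal background marker; bidirectional fitting, DMSO = baseline.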

[12] = ATG_EGR_CIS: Attagene CIS-FACTORIAL HepG2 Assay for human Early Growth Response 1 (EGR1) (AID 2282938); settings: HepG2 Attagene CIS-FACTORIAL EGR reporter mRNA; actives raise or lower the signal
Procedure, shortened: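 Transient transfection of human HepG2 with multiple cis-regulated reporter units, chemical exposure 24 h, total RNA isolated. Reverse transcription, PCR, fluorescent labelling and capillary electrophoresis quantify reporter transcripts; activity fitted bidirectionally against DMSO.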

[13] = ATG_ERE_CIS: Attagene CIS-FACTORIAL HepG2 Assay for Estrogen Response Element (ERE) (AID 2282940); settings: HepG2 ERE cis-reporter, Attagene RNA transcript; actives raise or lower the signal
Procedure, shortened: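 Human liver cells (HepG2) bearing transiently transfected, promoter-regulated reporter units were exposed 24 h. Reporter mRNA induction was detected by capillary electrophoresis of labelled RT-PCR products and fitted bidirectionally to DMSO.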

[14] = ATG_Ets_CIS: Attagene CIS-FACTORIAL HepG2 Assay for human Erythroblast Transformation Specific (ETS) (AID 2282941); settings: HepG2 ETS cis-reporter transcription, actives raise or lower the signal
Procedure, shortened: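 Steps: transfect HepG2 with multiple reporter units; treat compound 24 h; isolate RNA, DNase-treat, reverse-transcribe; PCR-amplify, label with 6-FAM, digest with HpaI; separate by capillary electrophoresis. Activity fitted both directions versus DMSO.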

[15] = biological target: Hepatocyte nuclear factor 3-beta (Homo sapiens) (UniProt Q9Y261); assay: ATG_FoxA2_CIS: Attagene CIS-FACTORIAL HepG2 Assay for human Forkhead box A2 (FOXA2) (AID 2282942); settings: HepG2 cis-reporter transcription factor activity, 24 h; actives raise or lower the signal
Hepatocyte nuclear factor 3-beta (Homo sapiens), sequence (Q9Y261 whole entry, looked up): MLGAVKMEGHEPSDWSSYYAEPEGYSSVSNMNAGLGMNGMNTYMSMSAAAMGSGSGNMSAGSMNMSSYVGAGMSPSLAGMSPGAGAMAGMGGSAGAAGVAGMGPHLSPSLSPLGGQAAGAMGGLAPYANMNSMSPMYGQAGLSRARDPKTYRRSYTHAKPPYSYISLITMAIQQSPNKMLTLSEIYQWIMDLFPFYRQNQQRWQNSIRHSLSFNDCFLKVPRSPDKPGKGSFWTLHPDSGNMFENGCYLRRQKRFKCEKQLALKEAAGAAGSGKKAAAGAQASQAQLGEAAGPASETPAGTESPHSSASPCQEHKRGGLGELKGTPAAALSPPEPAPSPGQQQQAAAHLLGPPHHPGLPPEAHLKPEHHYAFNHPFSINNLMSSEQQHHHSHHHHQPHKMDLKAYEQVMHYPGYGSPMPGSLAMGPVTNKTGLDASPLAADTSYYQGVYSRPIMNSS
Procedure, shortened: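 Transient MRTU transfection of HepG2 liver cells; 24 h treatment; total RNA → oligo(dT) RT → PCR → FAM primer extension → HpaI cut → CE. Bidirectional fit vs DMSO.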

[16] = ATG_FoxO_CIS: Attagene CIS-FACTORIAL HepG2 Assay for human Forkhead box O (FoxO) (AID 2282943); settings: HepG2 Attagene cis-reporter, FoxO element, mRNA; actives raise or lower the signal
Procedure, shortened: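 Transfected HepG2 reporter cells exposed to test chemical for 24 h; reporter RNA measured by reverse transcription, PCR and fluorescent capillary electrophoresis; curves fitted for increases and decreases against DMSO.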

[17] = ATG_GATA_CIS: Attagene CIS-FACTORIAL HepG2 Assay for human GATA Binding Protein (AID 2282944); settings: HepG2 GATA cis-element reporter, Attagene multiplex mRNA; actives raise or lower the signal
Procedure, shortened: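 Transfected cis-reporter HepG2 cells were treated with chemicals for 24 hours. Total RNA was then converted to cDNA, amplified with reporter-specific primers and analysed by fluorescent capillary electrophoresis, using DMSO-treated wells as baseline.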

[18] = ATG_GLI_CIS: Attagene CIS-FACTORIAL HepG2 Assay for human Zinc Finger Protein GLI1 (AID 2282945); settings: HepG2, Attagene cis-factorial reporter mRNA, GLI element; actives raise or lower the signal
Procedure, shortened: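 Transiently transfected HepG2 cells report endogenous transcription factor activity via cis-element-driven reporter units. After 24 h compound exposure, reporter mRNA was measured by RT-PCR with capillary electrophoresis; bidirectional fitting against DMSO baseline.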

[19] = biological target: Retinoic acid receptor alpha (Homo sapiens) (UniProt P10276); assay: ATG_DR5_RAR_CIS: Attagene CIS-FACTORIAL HepG2 Assay for human Retinoic Acid Receptor Alpha (RARE), DR5 submotif (AID 2282934); settings: HepG2 Attagene cis-factorial RARE DR5 reporter, mRNA; actives raise or lower the signal
Retinoic acid receptor alpha (Homo sapiens), sequence (P10276 whole entry, looked up): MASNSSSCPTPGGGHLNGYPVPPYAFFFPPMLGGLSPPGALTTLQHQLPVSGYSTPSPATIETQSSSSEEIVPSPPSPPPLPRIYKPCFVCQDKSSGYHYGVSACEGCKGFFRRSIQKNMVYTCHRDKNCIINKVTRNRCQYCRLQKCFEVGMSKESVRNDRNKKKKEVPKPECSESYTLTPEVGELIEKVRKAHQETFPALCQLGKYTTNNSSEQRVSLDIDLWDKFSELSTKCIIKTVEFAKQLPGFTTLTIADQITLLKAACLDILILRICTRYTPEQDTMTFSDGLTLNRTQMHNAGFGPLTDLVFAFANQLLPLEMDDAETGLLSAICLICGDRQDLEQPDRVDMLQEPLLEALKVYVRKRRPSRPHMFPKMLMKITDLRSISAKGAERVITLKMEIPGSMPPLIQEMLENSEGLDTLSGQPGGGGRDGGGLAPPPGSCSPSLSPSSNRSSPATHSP
Procedure, shortened: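 After 24 h of chemical exposure, transiently transfected HepG2 cells were lysed for total RNA; the DR5-regulated reporter transcript was quantified via RT-PCR and capillary electrophoresis, with activity fitted bidirectionally against DMSO.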

[20] = ATG_M_19_CIS: Attagene CIS-FACTORIAL HepG2 Assay for M19 Transcription Factor (Internal Marker) (AID 2282939); settings: HepG2 Attagene CIS-FACTORIAL M19 internal marker reporter; actives raise or lower the signal
Procedure, shortened: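 Chemical-treated HepG2 (24 h) with MRTU constructs; reporter transcripts detected by fluorescent RT-PCR fragment analysis on capillary electrophoresis. Internal background marker, DMSO as baseline.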

For Cc1cc2c(cc1C(F)(F)F)N(C(=O)Nc1ccc(Oc3cccnc3C)nc1)CC2, the outcome [1] was “inactive”, the outcome [2] was “inactive” and the outcome [3] was “inactive”. For the same molecule, the outcome [4] was “inactive”, the outcome [5] was “inactive” and the outcome [6] was “inactive”. For the same molecule, the outcome [7] was “inactive”, the outcome [8] was “inactive” and the outcome [9] was “inactive”. For the same molecule, the outcome [10] was “inactive”, the outcome [11] was “inactive” and the outcome [12] was “inactive”. For the same molecule, the outcome [13] was “inactive”, the outcome [14] was “inactive” and the outcome [15] was “inactive”. For the same molecule, the outcome [16] was “inactive”, the outcome [17] was “inactive” and the outcome [18] was “inactive”.

In the case of CN(C)C(=O)C1(N2CCCCC2)CCN(CC[C@@]2(c3ccc(Cl)c(Cl)c3)CN(C(=O)c3ccccc3)CCO2)CC1, the outcome [1] is reported as “inactive”, the outcome [2] is reported as “inactive” and the outcome [3] is reported as “inactive”. For the same molecule, the outcome [4] was “inactive”, the outcome [5] was “inactive” and the AC50 [6] was 0.463 µM (active). For the same molecule, the outcome [7] was “inactive”, the outcome [8] was “inactive” and the outcome [9] was “inactive”. For the same molecule, the outcome [10] was “inactive”, the outcome [11] was “inactive” and the outcome [12] was “inactive”. For the same molecule, the outcome [13] was “inactive”, the outcome [14] was “inactive” and the outcome [15] was “inactive”. The outcome [16] was “inactive”, the outcome [17] was “inactive” and the outcome [18] was “inactive”.

In the case of CCN(Cc1cccc(S(=O)(=O)O)c1)c1ccc(C(=C2C=CC(=[N+](CC)Cc3cccc(S(=O)(=O)O)c3)C=C2)c2ccccc2S(=O)(=O)[O-])cc1, the outcome [1] is reported as “inactive”, the outcome [2] is reported as “inactive” and the outcome [3] is reported as “inactive”. The outcome [4] was “inactive”, the outcome [5] was “inactive” and the outcome [6] was “inactive”. For the same molecule, the outcome [7] was “inactive”, the outcome [8] was “inactive” and the outcome [9] was “inactive”. For the same molecule, the outcome [10] was “inactive”, the outcome [11] was “inactive” and the outcome [12] was “inactive”. For the same molecule, the outcome [13] was “inactive”, the outcome [14] was “inactive” and the outcome [15] was “inactive”. The outcome [16] was “inactive”, the outcome [17] was “inactive” and the outcome [18] was “inactive”.

With COCC(C)OCC(C)OCC(C)O (stereo not given) the outcome [1] was “inactive”, the outcome [2] was “inactive” and the outcome [3] was “inactive”. The outcome [4] was “inactive”, the outcome [5] was “inactive” and the outcome [6] was “inactive”. The outcome [7] was “inactive”, the outcome [8] was “inactive” and the outcome [19] was “inactive”. The outcome [9] was “inactive”, the outcome [10] was “inactive” and the outcome [11] was “inactive”. The outcome [12] was “inactive”, the outcome [20] was “inactive” and the outcome [13] was “inactive”. The outcome [14] was “inactive”, the outcome [15] was “inactive” and the outcome [16] was “inactive”. For the same molecule, the outcome [17] was “inactive” and the outcome [18] was “inactive”.

In the case of O=C(O)Cn1c(=O)n(Cc2ccc(Br)cc2F)c(=O)c2ccc(Cl)cc21, the outcome [1] is reported as “inactive”, the outcome [2] is reported as “inactive” and the outcome [3] is reported as “inactive”. For the same molecule, the outcome [4] was “inactive”, the outcome [5] was “inactive” and the outcome [6] was “inactive”. The outcome [7] was “inactive”, the outcome [8] was “inactive” and the outcome [9] was “inactive”. The outcome [10] was “inactive”, the outcome [11] was “inactive” and the outcome [12] was “inactive”. The outcome [13] was “inactive”, the outcome [14] was “inactive” and the outcome [15] was “inactive”. The outcome [16] was “inactive”, the outcome [17] was “inactive” and the outcome [18] was “inactive”.

For CCCCCc1ccc(N)cc1, the outcome [1] was “inactive”, the outcome [2] was “inactive” and the outcome [3] was “inactive”. The outcome [4] was “inactive”, the AC50 [5] was 65.5 µM (active) and the outcome [5] was “inactive”. For the same molecule, the AC50 [6] was 25.9 µM (active), the outcome [6] was “inactive” and the outcome [7] was “inactive”. The outcome [8] was “inactive”, the outcome [19] was “inactive” and the outcome [9] was “inactive”. The AC50 [10] was 5.55 µM (active) and 4.89 µM (active), the outcome [10] was “inactive” and the outcome [11] was “inactive”. The outcome [12] was “inactive”, the outcome [20] was “inactive” and the AC50 [13] was 15.1 µM (active) [middle of 4 runs]. For the same molecule, the outcome [14] was “inactive”, the outcome [15] was “inactive” and the outcome [16] was “inactive”. The outcome [17] was “inactive” and the outcome [18] was “inactive”.
